The source of these data is PubChem BioAssay.

Assay [1] is described as follows: antimalarial activity against Dd2 strain (AID 2302;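 active = growth inhibition above 50% at the single 2 µM test dose, taken to imply half-maximal potency below 2 µM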;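 note: 0% = DMSO untreated growth and 100% = chloroquine plus artemisinin killed control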). The following applies: P. falciparum Dd2 in RBCs, LDH growth readout, 72 h; at 2 µM; hits give high values.
Assay [2] is described as follows: HepG2 cytotoxicity, primary screen, cytotoxicity control for P. falciparum antimalarial project, cell-based, ATP luminescence (AID 2303;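 active = inhibition above 50%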;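 note: 0% = DMSO wells and 100% = digitonin-killed cells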). The note with it: HepG2 viability, 24-48 h, at 10 µM, hits give high values.
The target of assay [3] is L-lactate dehydrogenase (Plasmodium falciparum (isolate CDC / Honduras)) (UniProt Q27743). Briefly: PfLDH activity inhibition – cell lysate, 3D7 strain, counter-screen for P. falciparum growth inhibition project (AID 2304).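 Note: 0% = vehicle and 100% = reference inhibitor.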 The following applies: P. falciparum 3D7 crude extract, LDH APAD/NBT absorbance; at 2 µM; hits give high values. In general terms: A counterscreen serves to expose hits that act by an unwanted route or on another target.
Chain of L-lactate dehydrogenase (Plasmodium falciparum (isolate CDC / Honduras)) (Q27743 whole entry, looked up): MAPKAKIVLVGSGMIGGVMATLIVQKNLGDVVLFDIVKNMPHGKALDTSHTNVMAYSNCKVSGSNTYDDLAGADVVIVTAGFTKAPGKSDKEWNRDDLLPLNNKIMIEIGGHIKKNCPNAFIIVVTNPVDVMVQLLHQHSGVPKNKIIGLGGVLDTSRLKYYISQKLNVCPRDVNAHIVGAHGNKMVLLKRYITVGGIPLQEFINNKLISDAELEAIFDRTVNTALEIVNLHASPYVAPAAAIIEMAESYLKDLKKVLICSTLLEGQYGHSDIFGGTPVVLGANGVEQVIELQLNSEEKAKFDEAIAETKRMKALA

The nature of assay [4]: inhibition of 3D7 malaria parasite growth – strain 3D7 (AID 2306).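 Note: 0% = DMSO wells and 100% = chloroquine plus artemisinin control wells.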 The following applies: P. falciparum 3D7 erythrocytic growth, LDH absorbance, 72 h; at 2 µM; hits give high values.
Assay [5] deals with Calcium-dependent protein kinase 1 (Plasmodium falciparum (isolate 3D7)) (UniProt P62344). Briefly: PfCDPK1 kinase inhibitors, biochemical, TCAMS library (AID 1159585; cut-off not given, nearly all actives have IC50 up to about 0.98 µM;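 note: inhibitors leave more ATP so luminescence rises with inhibition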). The note with it: recombinant PfCDPK1, Kinase-Glo ATP depletion luminescence.
Chain of Calcium-dependent protein kinase 1 (Plasmodium falciparum (isolate 3D7)) (P62344 whole entry, looked up): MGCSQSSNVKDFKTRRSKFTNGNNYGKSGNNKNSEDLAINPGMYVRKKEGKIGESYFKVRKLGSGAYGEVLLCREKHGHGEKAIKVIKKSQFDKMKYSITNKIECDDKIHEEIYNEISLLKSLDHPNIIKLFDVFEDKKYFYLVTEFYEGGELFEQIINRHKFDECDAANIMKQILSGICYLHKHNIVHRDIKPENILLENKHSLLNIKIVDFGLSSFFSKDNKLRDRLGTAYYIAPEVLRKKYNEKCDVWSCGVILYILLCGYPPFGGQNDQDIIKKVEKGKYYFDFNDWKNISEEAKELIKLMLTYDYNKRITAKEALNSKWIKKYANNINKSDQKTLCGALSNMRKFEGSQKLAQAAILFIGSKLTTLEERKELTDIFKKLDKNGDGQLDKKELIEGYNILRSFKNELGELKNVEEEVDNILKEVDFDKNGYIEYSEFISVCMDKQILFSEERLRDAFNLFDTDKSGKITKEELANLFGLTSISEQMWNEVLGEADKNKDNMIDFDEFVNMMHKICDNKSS
The target in assay [6] is Plasmodium falciparum protein kinase 6 (PK6, PF3D7_1337100) (UniProt Q8IDW1). Briefly: PfPK6 kinase inhibitors, biochemical, TCAMS library (AID 1159586). The note with it: recombinant PfPK6, Kinase-Glo ATP depletion luminescence.
Chain of Plasmodium falciparum protein kinase 6 (PK6, PF3D7_1337100) (Q8IDW1 1-305): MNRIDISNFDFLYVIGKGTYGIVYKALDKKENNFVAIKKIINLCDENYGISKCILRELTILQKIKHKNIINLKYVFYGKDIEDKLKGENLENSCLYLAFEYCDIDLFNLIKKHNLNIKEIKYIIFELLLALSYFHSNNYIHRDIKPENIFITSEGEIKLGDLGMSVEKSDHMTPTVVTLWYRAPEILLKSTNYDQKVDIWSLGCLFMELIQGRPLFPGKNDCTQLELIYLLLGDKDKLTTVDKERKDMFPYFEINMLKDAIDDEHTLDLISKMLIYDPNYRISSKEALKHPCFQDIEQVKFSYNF
In assay [7] the target is Protein kinase 7 (PK7), Plasmodium falciparum 3D7 (PF3D7_0213400) (UniProt Q7YTF7). Briefly: inhibition of Plasmodium PK7 catalytic activity – biochemical, TCAMS antimalarial set, Kinase-Glo luminescence (AID 1159587). The note with it: recombinant PfPK7, Kinase-Glo ATP depletion luminescence. Background: In Kinase-Glo more light means more ATP remaining.
Chain of Protein kinase 7 (PK7), Plasmodium falciparum 3D7 (PF3D7_0213400) (Q7YTF7 1-343): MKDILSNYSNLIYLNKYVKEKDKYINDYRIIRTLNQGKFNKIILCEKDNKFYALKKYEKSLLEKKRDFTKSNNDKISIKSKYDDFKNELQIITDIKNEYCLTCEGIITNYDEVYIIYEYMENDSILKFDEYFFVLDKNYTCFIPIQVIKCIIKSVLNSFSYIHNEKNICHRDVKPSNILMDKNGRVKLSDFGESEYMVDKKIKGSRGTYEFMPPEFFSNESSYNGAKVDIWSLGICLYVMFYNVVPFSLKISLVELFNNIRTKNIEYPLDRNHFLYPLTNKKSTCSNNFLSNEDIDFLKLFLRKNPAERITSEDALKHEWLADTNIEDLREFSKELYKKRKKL
In assay [8] the target is Calcium-dependent protein kinase 4 (Plasmodium falciparum (isolate 3D7)) (UniProt Q8IBS5). Briefly: PfCDPK4 kinase inhibitors, biochemical, TCAMS library (AID 1159588; cut-off not given, nearly all actives have IC50 up to about 0.91 µM). The following applies: recombinant PfCDPK4, Kinase-Glo ATP depletion luminescence.
Chain of Calcium-dependent protein kinase 4 (Plasmodium falciparum (isolate 3D7)) (Q8IBS5 whole entry, looked up): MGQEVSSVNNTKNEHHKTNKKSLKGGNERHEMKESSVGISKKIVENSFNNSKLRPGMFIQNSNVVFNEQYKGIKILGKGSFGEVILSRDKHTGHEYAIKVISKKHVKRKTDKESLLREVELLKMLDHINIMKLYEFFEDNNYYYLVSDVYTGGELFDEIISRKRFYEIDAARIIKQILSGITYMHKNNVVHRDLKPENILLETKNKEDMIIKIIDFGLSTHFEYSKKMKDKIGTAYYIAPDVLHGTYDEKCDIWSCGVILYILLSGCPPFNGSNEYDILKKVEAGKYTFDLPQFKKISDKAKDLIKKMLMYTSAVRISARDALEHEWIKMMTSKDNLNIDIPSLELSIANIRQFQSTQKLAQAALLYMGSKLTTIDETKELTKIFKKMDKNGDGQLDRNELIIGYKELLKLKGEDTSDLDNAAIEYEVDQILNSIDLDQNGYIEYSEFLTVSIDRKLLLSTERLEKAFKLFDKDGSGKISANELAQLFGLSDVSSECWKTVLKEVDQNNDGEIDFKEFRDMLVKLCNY

A number with no mark means an inactive call. For some of these results: Results with a measured potency or affinity are listed apart. Calls of active or inactive are those of the source. Unless noted, the rule behind the calls is not given here.

With `CN(Cc1ccc(C#N)cc1)C1CCN(c2cc(NC(=O)c3ccc(F)cc3)ccn2)CC1`, the values for the growth inhibition in assay [1] and in assay [4] were 10% and 86% (active), respectively. Moreover, the inhibition – broadly, the change of the read-out against control, counted positive when it falls – was 24% in assay [2] and -5% in assay [3]. The result in assay [5], in assay [6], in assay [7] and in assay [8] was inactive.

For `O=C(Cc1cccc2ccccc12)N1CCc2cc3nccc(N4CCN5CCC[C@H]5C4)c3cc21`, the growth inhibition in assay [1] is 99% (active); in assay [4] it was 101% (active). The inhibition in assay [2] is 3%; in assay [3], 2%. In addition, the result in assay [5], in assay [6], in assay [7] and in assay [8] was inactive.

With `Cc1ccc(NC(=O)N2CCCN(CCCCCNC(=O)/C=C/c3ccc(Cl)c(Cl)c3)CC2)cc1`, the figures for the growth inhibition in assay [1] and in assay [4] were 2% and 99% (active), respectively. Moreover, the inhibition is 12% in assay [2] and -6% in assay [3]. The result in assay [5], in assay [6], in assay [7] and in assay [8] was inactive.

As for `COc1ccc2c(CCNc3nc(SC)ncc3C(=O)NCCc3ccc(F)cc3)c[nH]c2c1`, the values for the growth inhibition in assay [1] and in assay [4] were 49% and 91% (active), respectively. Moreover, the inhibition in assay [2] is 3%; in assay [3], -1%. The result in assay [5], in assay [6], in assay [7] and in assay [8] was inactive.

With `CCCCCCN(C(=O)OCc1ccccc1)[C@@H]1CCN(C(=O)OC(C)(C)C)C[C@H]1C(=O)OCC`, the growth inhibition in assay [1] and in assay [4] was 96% (active) each time. For the same compound, the inhibition in assay [2] was 9%; in assay [3], -6%. Also, the outcome in assay [5], in assay [6], in assay [7] and in assay [8] was inactive.

As for `COc1ccc(CCC(C)(C)NCC(O)c2cccc(C(F)(F)F)c2)cc1` (stereo not given), the growth inhibition in assay [1] is 98% (active); in assay [4], 99% (active). Besides, the inhibition in assay [2] was 26%; in assay [3], 3%. For the same compound, the outcome in assay [5], in assay [6], in assay [7] and in assay [8] was inactive.

`Cc1cccc2[nH]c(-c3ccc(-c4ccc(CNCc5cnn(-c6ccccc6)n5)cc4)s3)nc12`: the growth inhibition in assay [1] was 48%; in assay [4], 97% (active). Also, the values for the inhibition in assay [2] and in assay [3] were 16% and -3%, respectively. For the same compound, the outcome in assay [5], in assay [6], in assay [7] and in assay [8] was inactive.

Consider `CC(C)CCCC(C)(C)NC[C@@H](O)[C@H](Cc1ccccc1)NC(=O)c1cc(NC(C)C)cc(N2CCCCS2(=O)=O)c1`, for which the growth inhibition in assay [1] and in assay [4] was 98% (active) throughout. For the same compound, the values for the inhibition in assay [2] and in assay [3] were 2% and -1%, respectively. The outcome in assay [5], in assay [6], in assay [7] and in assay [8] was inactive.

As for `CN(C)CCOc1cccc(-c2cnc(N)c(-c3nc4ccc(S(C)(=O)=O)cc4[nH]3)c2)c1`, the growth inhibition was 82% (active) in assay [1] and 100% (active) in assay [4]. Also, the inhibition in assay [2] is 39%; in assay [3], 1%. Further, the outcome in assay [5], in assay [6], in assay [7] and in assay [8] was inactive.

As for `O=C(NC1CCN(CC2(c3ccc(Cl)cc3)CCCCC2)CC1)c1ccn[nH]1`, the growth inhibition in assay [1] is 96% (active); in assay [4], 98% (active). Further, the inhibition in assay [2] was -3%; in assay [3] it was 4%. For the same compound, the result in assay [5], in assay [6], in assay [7] and in assay [8] was inactive.

Turning to `Cc1ccc2c(c1)c(C1CCN(C(=O)c3ccc([N+](=O)[O-])o3)CC1)cn2C`, the growth inhibition is 76% (active) in assay [1] and 97% (active) in assay [4]. Besides, the results for the inhibition in assay [2] and in assay [3] were -6% and -1%, respectively. Also, the outcome in assay [5], in assay [6], in assay [7] and in assay [8] was inactive.

For `c1ccc2sc(Sc3ncnc4sccc34)nc2c1`, the growth inhibition in assay [1] and in assay [4] was 100% (active) throughout. For the same compound, the inhibition in assay [2] was 7%; in assay [3], 2%. Moreover, the result in assay [5], in assay [6], in assay [7] and in assay [8] was inactive.

Turning to `COc1cc2nc(NCCc3cccc(Cl)c3)nc(NCc3ccccc3)c2cc1OC`, the growth inhibition in assay [1] and in assay [4] was 101% (active) each time. Moreover, the inhibition was 97% (active) in assay [2] and 0% in assay [3]. Further, the outcome in assay [5], in assay [6], in assay [7] and in assay [8] was inactive.

With `CN(C)c1ccc(NC(=O)Nc2ccnc3ccc(Br)cc23)cc1`, the figures for the growth inhibition in assay [1] and in assay [4] were 21% and 91% (active), respectively. Moreover, the figures for the inhibition in assay [2] and in assay [3] were -5% and 6%, respectively. Also, the result in assay [5], in assay [6], in assay [7] and in assay [8] was inactive.

Take `Cc1ccc(C(=O)Nc2ccc(C)c(OC3CCN(CCC(C)C)C3)c2)cc1` (stereo not given): the growth inhibition was 53% (active) in assay [1] and 99% (active) in assay [4]. Besides, the results for the inhibition in assay [2] and in assay [3] were 6% and -13%, respectively. Further, the result in assay [5], in assay [6], in assay [7] and in assay [8] was inactive.

For the compound `Cc1nc(C)c(CC(=O)Nc2ccc(-c3ccc(-c4nc5ccc(C(F)(F)F)cc5[nH]4)s3)cc2)s1`, the growth inhibition is 29% in assay [1] and 90% (active) in assay [4]. Besides, the values for the inhibition in assay [2] and in assay [3] were 57% (active) and -8%, respectively. Besides, the result in assay [5], in assay [6], in assay [7] and in assay [8] was inactive.

On to `CCC[C@@H]([C@@H](CC(C)C)C(=O)N[C@@H](CCCCNC(=O)c1ccccn1)C(=O)Nc1nccs1)N(O)C=O`, for which the growth inhibition in assay [1] was 100% (active); in assay [4], 101% (active). Further, the inhibition was -23% in assay [2] and -3% in assay [3]. The result in assay [5], in assay [6], in assay [7] and in assay [8] was inactive.

As for `COc1ccc(S(=O)(=O)Nc2ccc(C(=O)NCc3ccc(C(F)(F)F)cc3)cc2)cc1N1CCN(CC2CC2)CC1`, the growth inhibition in assay [1] was 1%; in assay [4], 95% (active). Further, the figures for the inhibition in assay [2] and in assay [3] were 34% and 2%, respectively. For the same compound, the outcome in assay [5], in assay [6], in assay [7] and in assay [8] was inactive.

Take `Oc1ccc2[nH]c(-c3ccc(OC(F)(F)F)cc3)nc2c1CNC1CCCC1`: the growth inhibition in assay [1] is 97% (active); in assay [4] it was 99% (active). For the same compound, the values for the inhibition in assay [2] and in assay [3] were 32% and 0%, respectively. In addition, the outcome in assay [5], in assay [6], in assay [7] and in assay [8] was inactive.

In the case of `Cc1cc(NC(=O)c2ccco2)ccc1OC1CCN(Cc2ccccc2)CC1`, the values for the growth inhibition in assay [1] and in assay [4] were 95% (active) and 93% (active), respectively. The inhibition in assay [2] was 3%; in assay [3], -9%. For the same compound, the result in assay [5], in assay [6], in assay [7] and in assay [8] was inactive.
